# Source: PubChem BioAssay AID720519 (National Center for Advancing Translational Sciences (NCATS), 2013)
# Inconclusive results are not listed. Calls of active or inactive are those of the source. Calls follow the shape of the dose curve; as a rule, active = well fitted activation curve with a large enough effect; inconclusive = small, poorly fitted or top-dose-only effect; inactive = flat fitted curve, though single readings scatter.
# Assay: qHTS for Inhibitors of Cell Surface uPA Generation: Confirmatory Assay for Cherry-picked Compounds; as to inhibition: 0% is about no effect
# Conditions: cell surface uPA activity generation, qHTS confirmation; series mostly up to 115 µM; inhibition: at the top concentration
# Method in brief: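 RAW 264.7 cells at 4000/well, incubated overnight, then treated with compounds. After 24 h at 37 C, viability was read by ATPlite luminescence. An increase in signal indicates blocked uPA-dependent LF entry.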
# Potency is read from the fitted curve at half-maximal effect.
Compound,inhibition,Potency
CCCCCOC(=O)C1=C(C)NC(=O)NC1c1ccccc1 (centres undefined),0.136% (inactive),–
CCc1ccccc1NC(=O)CN(C)C(=O)CSc1nnc(Nc2cccc(C)c2C)s1,-2.94% (inactive),–
C=CCOC(=O)C1=C[C@H](c2ccc(C(F)(F)F)cc2)[C@@H](CCCO)[C@H](OCC)O1,-3.55% (inactive),–
Nc1ccc(S(=O)(=O)c2ccccc2)nc1,-0.688% (inactive),–
O=[N+]([O-])c1ccc(-c2cn3c(n2)SCC3)cc1,-1.85% (inactive),–
CCCC1=NN(C(=O)Cc2ccc(OC)cc2)C(O)(C(F)(F)F)C1 (centres undefined),-1.51% (inactive),–
C/C(=N\NC(=O)c1cccc([N+](=O)[O-])c1)c1cccnc1,-1.45% (inactive),–
O=C(CCCC(=O)N(c1cccc(F)c1)C(C(=O)NC1CCCC1)c1ccc(O)cc1)Nc1ccccn1 (centres undefined),-2.36% (inactive),–
CCCN1CCN(C2CCCCC2NS(=O)(=O)c2ccc(Cl)cc2)CC1 (centres undefined),11.2% (inactive),–
CC1=C(C(=O)OCc2ccccc2)C(c2cccc([N+](=O)[O-])c2)NC(=O)N1 (centres undefined),-1.91% (inactive),–
COc1cc2cc(CN(CCN3CCOCC3)C(=O)Nc3ccc(F)cc3)c(=O)[nH]c2cc1OC,-0.841% (inactive),–
COc1ccc(/C=C/C(=O)Nc2ccccc2Cl)cc1S(=O)(=O)N1CCOCC1,-1.84% (inactive),–
CC(=O)c1ccc2c(c1)c1ccccc1n2CC(C)C,-0.0624% (inactive),–
CNC(=S)N1C2CCCC1CC(NC(=O)c1ccc(F)cc1)C2 (centres undefined),-0.972% (inactive),–
CCc1cc(CC)c(/C=N/NC(N)=O)c(CC)c1,-1.12% (inactive),–
COc1cccc(NC(=O)CN(C)C(=O)c2csc3c2CCCC3)c1,2.11% (inactive),–
Cc1cc(SCc2ccc(Cl)cc2)nc(=O)[nH]1,-3% (inactive),–
Cc1ccccc1NC1c2ccccc2C(=O)N1Cc1ccco1 (centres undefined),-2.23% (inactive),–
COc1cc(C(C)=O)ccc1OCc1cn(CC(=O)c2ccc(O)cc2)nn1,-2.26% (inactive),–
Cc1ccc2[nH]c(CN3CCN(C)C(CCO)C3)c(C)c2c1 (centres undefined),7.04% (inactive),–

Compound,inhibition,Potency
COc1ccc(CNC(=O)C2CCC(CNS(=O)(=O)c3ccc(C)cc3)CC2)cc1 (centres undefined),-1.64% (inactive),–
COc1ccccc1N1CCN(C2CC(=O)N(c3ccccc3)C2=O)CC1 (centres undefined),-2.5% (inactive),–
O=C(NCCN1CCOCC1)c1ccccc1Cl,-2.24% (inactive),–
CC1=NN(C(N)=S)C(=O)C1N=Nc1ccccc1C(=O)O (centres undefined),-1.34% (inactive),–
S=C(Nc1ccccc1Cl)N1CCCC(c2ccccc2)=N1,–,13.1 µM (active)
CC1CCN(C2=C(NS(=O)(=O)c3ccc(Br)cc3)C(=O)c3ccccc3C2=O)CC1,-3.41% (inactive),–
COc1ccc(/C(C)=N/N2CCOCC2)c(O)c1,1.76% (inactive),–
CCc1nccn1CCC(=O)N1CCc2c([nH]c3ccccc23)C1CC(C)C (centres undefined),-0.754% (inactive),–
Cc1ccccc1NC(=O)N1CCN(c2ncccn2)CC1,-1.39% (inactive),–
COc1ccccc1NNC(=O)C(O)(c1ccccc1OC)c1ccccc1OC,1.06% (inactive),–
Cc1ccc(S(=O)(=O)N2CCN(C(=O)c3n[nH]c(=O)c4ccccc34)CC2)cc1,-1.76% (inactive),–
COc1ccc2cc(CCNC(=O)c3ccc4c(c3)OCO4)c(=O)[nH]c2c1,-1.6% (inactive),–
CC1CCCC(NC(=O)CNC(=S)N(Cc2ccccc2)Cc2cccs2)C1C (centres undefined),-2.48% (inactive),–
NC(=O)c1cc2c3ccccc3ccn2c1-c1ccccc1,-2.64% (inactive),–
CS(=O)(=O)Nc1cccc(C2=NN(S(=O)(=O)c3ccccc3)C(c3ccco3)C2)c1 (centres undefined),-1.68% (inactive),–
CCCCOc1ccc(S(=O)(=O)N2CCCCC2)cc1,-1.94% (inactive),–
CC(C)c1ccc(SCc2noc(C(=O)NCC3CCCO3)c2C(=O)O)cc1 (centres undefined),-0.491% (inactive),–
CCOc1ccccc1N(CC(=O)Nc1ccc(OC)cc1)S(=O)(=O)c1ccccc1,0.111% (inactive),–
O=C(Nc1c(C(=O)O)oc2ccc(Br)cc12)c1ccccc1,-3.83% (inactive),–
